# Data from article PMC5540273 (PLoS ONE, 2017).
# Where two headings read alike, the source gives them in different places.
# How the values were obtained:
# SgK110 = settings: concentration: 1 μM, replicates: in singlicate; n = 1
# TAK1 = system: T1, TAK1; settings: concentration: 1 μM, replicates: in singlicate; n = 1
# T1 construct: gene MAP3K7
# TAOK1 = settings: concentration: 1 μM, replicates: in singlicate; n = 1
# TAOK2 = settings: concentration: 1 μM, replicates: in singlicate; n = 1
# TAOK3 = settings: concentration: 1 μM, replicates: in singlicate; n = 1
# TBK1 = settings: concentration: 1 μM, replicates: in singlicate; n = 1
# TEC = settings: concentration: 1 μM, replicates: in singlicate; n = 1
# TESK1 = settings: concentration: 1 μM, replicates: in singlicate; n = 1
# TGFBR1 = settings: n = 1
# TGFBR2 = settings: concentration: 1 μM, replicates: in singlicate; n = 1
# TIE1 = settings: concentration: 1 μM, replicates: in singlicate; n = 1
# TIE2 = system: T2, TIE2; settings: concentration: 1 μM, replicates: in singlicate; n = 1
# T2 construct: gene TEK
# TLK1 = settings: concentration: 1 μM, replicates: in singlicate; n = 1
# TLK2 = settings: concentration: 1 μM, replicates: in singlicate; n = 1
# TNIK = settings: concentration: 1 μM, replicates: in singlicate; n = 1
# TNK1 = settings: concentration: 1 μM, replicates: in singlicate; n = 1
# TNK2 = settings: concentration: 1 μM, replicates: in singlicate; n = 1
# TNNI3K = settings: concentration: 1 μM, replicates: in singlicate; n = 1
# TRKA = system: T3, TRKA; settings: concentration: 1 μM, replicates: in singlicate; n = 1
# T3 construct: gene NTRK1
# TRKB = settings: concentration: 1 μM, replicates: in singlicate; n = 1
# [1] = concentration: 1 μM, replicates: in singlicate
# 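Also: KINOMEscan kinase panel screen.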
smiles,measurement,setting,value
CS(=O)(=O)CCNCc1ccc(-c2ccc3ncnc(Nc4ccc(OCc5ccccc5)c(Cl)c4)c3c2)o1.Cl [GW574783],%Inh,SgK110,0%
same,%Inh,TAK1,0%
same,%Inh,TAOK1,0%
same,%Inh,TAOK2,0%
same,%Inh,TAOK3,0%
same,%Inh,TBK1,2%
same,%Inh,TEC,7%
same,%Inh,TESK1,4%
same,%Inh,TGFBR1; [1],11%
same,%Inh,TGFBR2,9%
same,%Inh,TIE1,34%
same,%Inh,TIE2,2%
same,%Inh,TLK1,0%
same,%Inh,TLK2,0%
same,%Inh,TNIK,0%
same,%Inh,TNK1,0%
same,%Inh,TNK2,9%
same,%Inh,TNNI3K,0%
same,%Inh,TRKA,17%
same,%Inh,TRKB,0%
Nc1n[nH]c2nnc(-c3ccccc3)cc12 [SB-517389],%Inh,SgK110,0%
same,%Inh,TAK1,0%
same,%Inh,TAOK1,0%
same,%Inh,TAOK2,0%
same,%Inh,TAOK3,3%
same,%Inh,TBK1,6%
same,%Inh,TEC,11%
same,%Inh,TESK1,27%
same,%Inh,TGFBR1; [1],0%
same,%Inh,TGFBR2,0%
same,%Inh,TIE1,0%
same,%Inh,TIE2,0%
same,%Inh,TLK1,15%
same,%Inh,TLK2,0%
same,%Inh,TNIK,0%
same,%Inh,TNK1,0%
same,%Inh,TNK2,20%
same,%Inh,TNNI3K,13%
same,%Inh,TRKA,0%
same,%Inh,TRKB,0%
O=C(NCCCN1CCCC1=O)c1cnc(NCc2cc(Cl)ccc2Cl)nc1NC1CCNCC1,%Inh,SgK110,5%
same,%Inh,TAK1,27%
same,%Inh,TAOK1,0%
same,%Inh,TAOK2,0%
same,%Inh,TAOK3,0%
same,%Inh,TBK1,12%
same,%Inh,TEC,0%
same,%Inh,TESK1,2%
same,%Inh,TGFBR1; [1],0%
same,%Inh,TGFBR2,6%
same,%Inh,TIE1,1%
same,%Inh,TIE2,2%
same,%Inh,TLK1,12%
same,%Inh,TLK2,0%
same,%Inh,TNIK,0%
same,%Inh,TNK1,34%
same,%Inh,TNK2,0%
same,%Inh,TNNI3K,0%
same,%Inh,TRKA,69%
same,%Inh,TRKB,32%
O=C(c1ccc(-c2cc(-c3c[nH]nc3-c3ccccn3)ccn2)cc1)N1CCCC1 [GW792479],%Inh,SgK110,6%
same,%Inh,TAK1,0%
same,%Inh,TAOK1,0%
same,%Inh,TAOK2,45%
same,%Inh,TAOK3,0%
same,%Inh,TBK1,59%
same,%Inh,TEC,8%
same,%Inh,TESK1,20%
same,%Inh,TGFBR1; 1 µM,93.6%
same,%Inh,TGFBR2,39%
same,%Inh,TIE1,0%
same,%Inh,TIE2,27%
same,%Inh,TLK1,0%
same,%Inh,TLK2,0%
same,%Inh,TNIK,48%
same,%Inh,TNK1,21%
same,%Inh,TNK2,0%
same,%Inh,TNNI3K,0%
same,%Inh,TRKA,0%
same,%Inh,TRKB,0%
Fc1cccc(COc2ccc(Nc3ncnc4sc(-c5ccc[nH]5)cc34)cc2Cl)c1 [GW707818],%Inh,SgK110,0%
same,%Inh,TAK1,0%
same,%Inh,TAOK1,10%
same,%Inh,TAOK2,8%
same,%Inh,TAOK3,14%
same,%Inh,TBK1,2%
same,%Inh,TEC,0%
same,%Inh,TESK1,5%
same,%Inh,TGFBR1; [1],37%
same,%Inh,TGFBR2,3%
same,%Inh,TIE1,0%
same,%Inh,TIE2,16%
same,%Inh,TLK1,25%
same,%Inh,TLK2,11%
same,%Inh,TNIK,0%
same,%Inh,TNK1,0%
same,%Inh,TNK2,13%
same,%Inh,TNNI3K,13%
same,%Inh,TRKA,22%
same,%Inh,TRKB,0%
COc1cc2ncnc(Nc3ccc(OCc4ccccc4Br)c(Cl)c3)c2cc1OC.Cl [GI261590],%Inh,SgK110,0%
same,%Inh,TAK1,0%
same,%Inh,TAOK1,0%
same,%Inh,TAOK2,0%
same,%Inh,TAOK3,0%
same,%Inh,TBK1,10%
same,%Inh,TEC,21%
same,%Inh,TESK1,33%
same,%Inh,TGFBR1; [1],27%
same,%Inh,TGFBR2,0%
same,%Inh,TIE1,0%
same,%Inh,TIE2,3%
same,%Inh,TLK1,0%
same,%Inh,TLK2,0%
same,%Inh,TNIK,0%
same,%Inh,TNK1,0%
same,%Inh,TNK2,24%
same,%Inh,TNNI3K,5%
same,%Inh,TRKA,0%
same,%Inh,TRKB,19%
O=C(Nc1ccccc1F)NC1CCN(c2ccnc(Nc3ccc(F)cc3)n2)C1 (stereo not drawn) [GSK1379722],%Inh,SgK110,0%
same,%Inh,TAK1,0%
same,%Inh,TAOK1,0%
same,%Inh,TAOK2,0%
same,%Inh,TAOK3,0%
same,%Inh,TBK1,0%
same,%Inh,TEC,6%
same,%Inh,TESK1,16%
same,%Inh,TGFBR1; [1],25%
same,%Inh,TGFBR2,0%
same,%Inh,TIE1,0%
same,%Inh,TIE2,0%
same,%Inh,TLK1,0%
same,%Inh,TLK2,0%
same,%Inh,TNIK,0%
same,%Inh,TNK1,0%
same,%Inh,TNK2,27%
same,%Inh,TNNI3K,0%
same,%Inh,TRKA,0%
same,%Inh,TRKB,32%
O=C(Nc1ccccc1)Nc1ccc(Oc2ccc3nccn3n2)cc1,%Inh,SgK110,27%
same,%Inh,TAK1,0%
same,%Inh,TAOK1,0%
same,%Inh,TAOK2,5%
same,%Inh,TAOK3,0%
same,%Inh,TBK1,34%
same,%Inh,TEC,10%
same,%Inh,TESK1,11%
same,%Inh,TGFBR1; [1],0%
same,%Inh,TGFBR2,27%
same,%Inh,TIE1,13%
same,%Inh,TIE2,46%
same,%Inh,TLK1,0%
same,%Inh,TLK2,0%
same,%Inh,TNIK,0%
same,%Inh,TNK1,43%
same,%Inh,TNK2,10%
same,%Inh,TNNI3K,82%
same,%Inh,TRKA,0%
same,%Inh,TRKB,0%
CC(C)(C)OC(=O)NC1CCCN(c2cc(-c3ccc4c(N)n[nH]c4c3)nc(N)n2)C1 (stereo not drawn) [GSK2286096],%Inh,SgK110,0%
same,%Inh,TAK1,0%
same,%Inh,TAOK1,0%
same,%Inh,TAOK2,0%
same,%Inh,TAOK3,0%
same,%Inh,TBK1,74%
same,%Inh,TEC,5%
same,%Inh,TESK1,0%
same,%Inh,TGFBR1; [1],0%
same,%Inh,TGFBR2,0%
same,%Inh,TIE1,0%
same,%Inh,TIE2,0%
same,%Inh,TLK1,0%
same,%Inh,TLK2,0%
same,%Inh,TNIK,0%
same,%Inh,TNK1,10%
same,%Inh,TNK2,13%
same,%Inh,TNNI3K,6%
same,%Inh,TRKA,0%
same,%Inh,TRKB,0%
COc1ccc(Nc2nccc(N3CCC(NC(=O)c4cccc(NC(C)=O)c4)C3)n2)cc1 (stereo not drawn) [GSK1379732],%Inh,SgK110,10%
same,%Inh,TAK1,0%
same,%Inh,TAOK1,0%
same,%Inh,TAOK2,0%
same,%Inh,TAOK3,0%
same,%Inh,TBK1,0%
same,%Inh,TEC,0%
same,%Inh,TESK1,26%
same,%Inh,TGFBR1; [1],4%
same,%Inh,TGFBR2,0%
same,%Inh,TIE1,0%
same,%Inh,TIE2,0%
same,%Inh,TLK1,0%
same,%Inh,TLK2,0%
same,%Inh,TNIK,0%
same,%Inh,TNK1,0%
same,%Inh,TNK2,7%
same,%Inh,TNNI3K,7%
same,%Inh,TRKA,37%
same,%Inh,TRKB,40%
Nc1nc(-c2ccccn2)c(-c2ccnc3ccccc23)s1 [GW548057],%Inh,SgK110,0%
same,%Inh,TAK1,20%
same,%Inh,TAOK1,0%
same,%Inh,TAOK2,0%
same,%Inh,TAOK3,0%
same,%Inh,TBK1,12%
same,%Inh,TEC,8%
same,%Inh,TESK1,0%
same,%Inh,TGFBR2,50%
same,%Inh,TIE1,0%
same,%Inh,TIE2,0%
same,%Inh,TLK1,12%
same,%Inh,TLK2,4%
same,%Inh,TNIK,33%
same,%Inh,TNK1,0%
same,%Inh,TNK2,5%
same,%Inh,TNNI3K,0%
same,%Inh,TRKA,49%
same,%Inh,TRKB,0%
